Assay results taken from PubChem BioAssay (Tox21).
Inconclusive results are not listed. The source made the active and inactive calls. Unless noted, calls come from the whole dose curve; as a rule, active = well fitted curve in the direction sought with a large enough effect in the repeat runs; inconclusive = weak or mixed curves; inactive = no such curve, though single readings can be large; an effect the other way counts as inactive or inconclusive.

Tests used:
[1] = qHTS RealTime-Glo MT Cell Viability Assay in HEK293 cells - 24 hour (AID 1224886); note: top concentration of the series differs between compounds; nearly all actives have a fitted effect of over 50% in size
Method in brief: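 HEK293 cells were seeded at 600 cells/well together with NanoLuc luciferase and cell-permeant prosubstrate, preincubated 5 h at 37 C/5% CO2, then given compound in DMSO by pintool. Luminescence from viable-cell prosubstrate reduction was read repeatedly over 40 h.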

[2] = qHTS RealTime-Glo MT Cell Viability Assay in HEK293 cells - 8 hour (AID 1224887); note: top concentration of the series differs between compounds; nearly all actives have a fitted effect of over 50% in size
Method in brief: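 Real-time viability in HEK293: signal arises when living cells convert a prosubstrate for NanoLuc in the medium, so luminescence tracks viable cell number. Compound (23 nL, DMSO) added 5 h post-seeding; kinetic reads at 0–40 h, 37 C.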

[3] = qHTS RealTime-Glo MT Cell Viability Assay in HepG2 cells - 0 hour (AID 1224889); note: nearly all actives have a fitted effect of over 50% in size
Method in brief: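 HepG2 cells were seeded at 600 cells/well together with NanoLuc luciferase and a cell-permeant prosubstrate, preincubated 5 h at 37 C/5% CO2, then pin-dosed with compounds in DMSO. Nonlytic luminescence from viable cells was read at each time point.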

[4] = A CellTox Green Cytotoxicity Assay to monitor cytotoxicity in HepG2 cells - 8 hour (AID 1224890); note: nearly all actives have a fitted effect of over 45% in size
Method in brief: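 Cells and non-lytic dye reagent are dispensed together (600 HepG2 cells/well) and incubated 5 h before DMSO compound transfer. Kinetic fluorescence is then recorded in the same wells during 40 h at 37 C.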

[5] = qHTS assay to identify small molecule antagonists of the estrogen receptor alpha (ER-alpha) signaling pathway using the BG1 cell line in the presence of 0.1 nM 17-beta-estradiol - cell viability counter screen (AID 1259241); note: nearly all actives have a fitted effect of over 40% in size
Method in brief: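 Measures cytotoxicity alongside the ER-alpha antagonist readout: VM7Luc4E2 cells, charcoal-stripped serum, 0.1 nM 17beta-estradiol final, 22 hr compound incubation at 37C, CellTiter-Fluor fluorescence.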

[6] = qHTS assay to identify small molecule antagonists of the androgen receptor (AR) signaling pathway using the MDA cell line in the presence of 0.5 nM R1881 - cell viability counter screen (AID 1259242); note: nearly all actives have a fitted effect of over 45% in size
Method in brief: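 Steps: plate MDA-kb2 cells, rest 5 hr at 37C without CO2; pin in compounds in DMSO; add R1881 to 0.5 nM final; incubate 16 hr; add CellTiter-Fluor, 30 min; read fluorescence.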

[7] = qHTS assay to identify small molecule HDAC inhibitors (AID 1259364);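 note: wild-type HCT-116 cells with endogenous class I/II HDAC activity; top concentration of the series differs between compounds; nearly all actives have a fitted effect of over 45% in size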
Method in brief: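 Cells (HCT-116, wild type) are seeded at 1,500 per well, incubated overnight, treated with compound in DMSO for 2 hr, then developed with HDAC-Glo I/II reagent for 30 min at room temperature.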

[8] = qHTS assay to identify small molecule HDAC inhibitors - cell viability counter screen (AID 1259365); note: series mostly up to about 92 µM; nearly all actives have a fitted effect of over 50% in size
Method in brief: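 Following a 2hr exposure of overnight-plated wild-type HCT-116 cells to DMSO-delivered compounds, CellTiter-Glo was added and luminescence recorded after 30min at room temperature.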

[9] = qHTS assay to identify small molecule agonists of the sonic hedgehog signaling (Shh) pathway - cell viability counter screen (AID 1259366); note: nearly all actives have a fitted effect of over 50% in size
Method in brief: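 After a 4hr attachment at 37C, NIH/3T3 cells bearing an integrated Gli1-driven luciferase reporter were dosed with compounds. Treatment lasted 24hr, with the final hour including CellTiter-Fluor for a fluorescence viability measurement.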

[10] = qHTS assay to identify small molecule antagonists of the sonic hedgehog signaling (Shh) pathway - cell viability counter screen (AID 1259367); note: nearly all actives have a fitted effect of over 55% in size
Method in brief: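 Fluorescence read-out (CellTiter-Fluor, 1 hr at 37C) taken after 23 hr compound treatment of 3T3 Gli1-Luc cells stimulated with conditioned medium. Cells were seeded at 2,000 per well and pre-incubated 4 hr.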

[11] = qHTS assay to identify small molecule agonists of the sonic hedgehog signaling (Shh) pathway (AID 1259368; calls by dose curve;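 note: NIH/3T3-derived 3T3Gli1-Luc cells carrying a stable Gli1-driven firefly luciferase reporter; series mostly up to about 92 µM; nearly all actives have a fitted effect of over 15% in size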)
Method in brief: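 Cells of a mouse NIH/3T3 clone stably expressing luciferase under the Gli1 transcriptional response element are exposed to test chemicals for 24 hr at 37 C. Pathway activation is detected as a rise in luminescence.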

[12] = qHTS assay to identify small molecule antagonists of the sonic hedgehog signaling (Shh) pathway (AID 1259369; calls by dose curve; note: nearly all actives have a fitted effect of over 45% in size)
Method in brief: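 Cells are plated and held 4hr at 37 C, compounds (DMSO) are pinned in, conditioned medium is added to stimulate the pathway, and after 24hr luciferase reagent is added for 30min before luminescence is read.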

[13] = target: Estrogen receptor beta (Homo sapiens) (UniProt Q92731); assay: qHTS assay to identify small molecule agonists of the estrogen receptor beta (ER-beta) signaling pathway (AID 1259377; active = well fitted activation curve with a large enough effect in the signal ratio in the repeat runs, not every such curve was filed as active; the % refers to the signal ratio)
Estrogen receptor beta (Homo sapiens), sequence (Q92731 whole entry, looked up): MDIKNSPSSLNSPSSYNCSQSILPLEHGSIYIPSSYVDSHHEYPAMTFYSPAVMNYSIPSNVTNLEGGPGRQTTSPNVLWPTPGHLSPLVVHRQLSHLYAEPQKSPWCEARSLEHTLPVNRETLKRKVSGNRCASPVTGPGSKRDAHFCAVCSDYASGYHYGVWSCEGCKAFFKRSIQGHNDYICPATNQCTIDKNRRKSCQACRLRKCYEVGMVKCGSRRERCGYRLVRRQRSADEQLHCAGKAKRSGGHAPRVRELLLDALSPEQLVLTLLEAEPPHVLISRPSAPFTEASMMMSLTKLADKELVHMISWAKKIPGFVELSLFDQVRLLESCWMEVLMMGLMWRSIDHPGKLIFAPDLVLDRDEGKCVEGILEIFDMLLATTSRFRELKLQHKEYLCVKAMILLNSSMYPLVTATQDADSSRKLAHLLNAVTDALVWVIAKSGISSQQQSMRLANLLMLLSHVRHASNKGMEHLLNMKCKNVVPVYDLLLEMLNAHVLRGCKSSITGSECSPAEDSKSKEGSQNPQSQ
Method in brief: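 In HEK293T cells bearing a UAS-beta-lactamase reporter under ER-beta control, DMSO-delivered compounds were incubated for 16 hr at 37C. Activity was detected as fluorescence 2 hours after LiveBLAzer B/G FRET substrate addition.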

[14] = target: Estrogen receptor beta (Homo sapiens) (UniProt Q92731); assay: qHTS assay to identify small molecule antagonists of the estrogen receptor beta (ER-beta) signaling pathway (AID 1259378; active = well fitted inhibition curve with a large enough effect in the signal ratio in the repeat runs, not every such curve was filed as active; the % refers to the signal ratio)
Method in brief: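 ER-beta-UAS-bla HEK293T cells in 2% charcoal-stripped FBS medium treated with compound plus 1nM final 17-beta-estradiol for 16 hr at 37C. Beta-lactamase reporter read by FRET substrate fluorescence after 2 hours at room temperature.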

[15] = qHTS assay to identify small molecule agonists of the androgen receptor (AR) signaling pathway in the presence of an antagonist - cell viability counter screen (AID 1259379);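 note: MDA-kb2 human breast cancer cells carrying an MMTV luciferase reporter; series mostly up to about 92 µM; nearly all actives have a fitted effect of over 25% in size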
Method in brief: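 Cytotoxicity is assessed by CellTiter-Fluor in MDA-kb2 cells carrying an MMTV-driven luciferase reporter. Cells receive 3.0uM nilutamide plus compounds at 15 concentrations and incubate 16 hr at 37C without CO2 before fluorescence reading.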

[16] = qHTS assay to identify small molecule agonists of the estrogen receptor beta (ER-beta) signaling pathway - cell viability counter screen (AID 1259380); note: nearly all actives have a fitted effect of over 30% in size
Method in brief: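 Cytotoxicity is measured in parallel with the reporter screen: after 16 hr compound exposure at 37C and a 2 hr LiveBLAzer step, CellTiter-Glo is added to the same ER-beta-UAS-bla HEK293T wells and luminescence read after 30 min.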

[17] = qHTS assay to identify small molecule phospholipidosis (PLD) inducers (AID 1259344; active = well fitted curve in the direction sought with a large enough effect; an effect the other way counts as inactive or inconclusive)
Method in brief: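 Read-out is LipidTOX Red fluorescence (ex 595/em 615) imaged in HepG2 cells after 24 h compound exposure at 37 C, with Hoechst nuclear counterstain (ex 352/em 461) allowing per-cell normalisation.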

[18] = target: Estrogen receptor (Homo sapiens) (UniProt P03372); assay: qHTS assay to identify small molecule antagonists of the estrogen receptor alpha (ER-alpha) signaling pathway using the BG1 cell line in the presence of 0.1 nM 17-beta-estradiol (AID 1259244); note: nearly all actives have a fitted effect of over 50% in size
Estrogen receptor (Homo sapiens), sequence (P03372 whole entry, looked up): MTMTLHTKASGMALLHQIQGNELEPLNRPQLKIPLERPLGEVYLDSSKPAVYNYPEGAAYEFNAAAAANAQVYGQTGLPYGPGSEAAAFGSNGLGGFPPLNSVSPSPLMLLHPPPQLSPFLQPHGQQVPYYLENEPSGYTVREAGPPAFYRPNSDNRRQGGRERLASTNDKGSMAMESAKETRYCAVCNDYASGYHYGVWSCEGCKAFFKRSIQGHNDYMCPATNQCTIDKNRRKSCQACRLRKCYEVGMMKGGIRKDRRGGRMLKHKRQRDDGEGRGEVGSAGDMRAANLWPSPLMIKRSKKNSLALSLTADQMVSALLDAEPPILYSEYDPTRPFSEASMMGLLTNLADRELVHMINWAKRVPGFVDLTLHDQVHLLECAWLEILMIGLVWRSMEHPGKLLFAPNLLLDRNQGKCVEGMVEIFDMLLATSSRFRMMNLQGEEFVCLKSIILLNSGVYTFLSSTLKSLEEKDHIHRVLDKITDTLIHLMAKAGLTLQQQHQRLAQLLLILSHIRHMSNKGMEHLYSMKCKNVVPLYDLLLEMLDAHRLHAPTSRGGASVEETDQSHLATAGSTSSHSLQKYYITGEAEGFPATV
Method in brief: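 Antagonist mode: compounds in DMSO are pinned onto VM7Luc4E2 reporter cells, 0.1 nM final 17beta-estradiol is added, and after 22 h at 37C luciferase luminescence is measured with ONE-Glo.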

Measured: Potency

CCC(CO)CO
inactive: [1] | [2] | [3] | [4] | [5] | [6] | [7] | [8] | [9] | [10] | [11] | [12] | [13] | [14] | [15] | [16]

CN[C@@H]1[C@@H](O)[C@@H](O[C@@H]2[C@H](O)[C@H](O[C@H]3OC(CN)=CC[C@H]3N)[C@@H](N)C[C@H]2N)OCC1(C)O (some centres not stated)
inactive: [1] | [2] | [3] | [4] | [5] | [6] | [17] | [7] | [8] | [9] | [10] | [15]

C[C@H](CCC(=O)O)[C@H]1CC[C@H]2[C@@H]3[C@H](O)C[C@@H]4C[C@H](O)CC[C@]4(C)[C@H]3C[C@H](O)[C@]12C
inactive: [1] | [2] | [3] | [4] | [6] | [18] | [17] | [7] | [8] | [9] | [10] | [12] | [15] | [16]

Cc1ccccc1N1CCN(CCc2nnc3n2CCCC3)CC1
inactive: [1] | [2] | [3] | [4] | [5] | [6] | [17] | [7] | [8] | [9] | [10] | [11] | [12] | [13] | [15] | [16]

CC(C)CCCCCCOC(=O)C1CCCCC1C(=O)OCCCCCCC(C)C (configuration not stated)
inactive: [1] | [2] | [3] | [4] | [5] | [6] | [7] | [8] | [9] | [10] | [11] | [12] | [13] | [14] | [15] | [16]

CC(C)COC(=O)/C=C/c1ccccc1
inactive: [1] | [2] | [3] | [4] | [5] | [6] | [18] | [7] | [8] | [10] | [11] | [12] | [13] | [15] | [16]

Nc1nc(=O)n([C@@H]2O[C@H](CO)[C@@H](O)[C@@H]2F)cc1I
inactive: [1] | [2] | [3] | [4] | [5] | [6] | [18] | [7] | [8] | [9] | [10] | [11] | [13] | [15] | [16]

Cc1ccc(S(=O)(=O)NC(=O)NC2CCCCCCC2)cc1
inactive: [1] | [2] | [3] | [4] | [5] | [6] | [17] | [7] | [8] | [10] | [11] | [12] | [13] | [15] | [16]

CC(C)=CC(C)(C)C
inactive: [1] | [2] | [3] | [4] | [6] | [7] | [8] | [10] | [11] | [12] | [13] | [15] | [16]
